High-throughput results (PubChem BioAssay)
Hits are enriched below; roughly 15% of the tested compounds scored in any of these assays.
VP16 counter = Gal4-VP16 reporter inhibition counter-screen; Drosophila S2 Gal4-VP16 UAS-luciferase, luminescence, 20 h; Potency, µM (series often up to 53.6 µM), for the others: top-dose activity, negative = inhibition, usual class: inhibitors; hit rate 3.5% among 310,000; AID 2546;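 also: Gal4-VP16 expression switched on by copper sulfate through the metallothionein promoter; nearly all actives have a fitted effect of over 50% in size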
12-LOX inh = ALOX12 (human) lipoxygenase inhibition. P18054. purified 12hLO, xylenol orange hydroperoxide absorbance. Potency, µM (top dose mostly 108 µM), for inactives: top-dose activity change, negative = inhibition, usual class: inhibitors. hit rate 1.1% among 580,000
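Purified human 12hLO at 150 nM in 25 mM Hepes, 0.01% Triton X-100, pH 7.0, preincubated 15 min at room temperature with compound. Reaction started with 40 uM arachidonic acid, 30 min at room temperature. Hydroperoxide measured by Fe-xylenol orange, 573/405 nm absorbance ratio.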
TDP1 cell noCPT = qHTS for Inhibitors of human tyrosyl-DNA phosphodiesterase 1 (TDP1): qHTS in cells in absence of CPT; DT40 Tdp1-/- hTDP1 cells, no CPT, ATP luminescence, 48 h; Potency, µM (doses to about 46.2 µM), without a hit: at the highest dose activity change, negative = growth inhibition, most hits filed as inhibitors; hit rate 15% among 420,000; AID 686978, 2013; also: nearly all actives have a fitted effect of over 55% in size
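Cells were dispensed at 400 per well, compounds added by pin tool, plates incubated ≥48 hr at 37 °C, then CellTiter-Glo added for 30 min at room temperature before luminescence reading. Line: DT40 Tdp1-/- complemented with hTDP1; camptothecin omitted.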
RORg inh = blocks mouse ROR gamma transcriptional activity. P51450. Drosophila S2 Gal4-RORgamma UAS-luciferase reporter, 20 h. Potency, µM (series often up to 53.6 µM), without a hit: top-dose activity change, negative = inhibition, actives largely listed as inhibitors. hit rate 5.4% among 310,000. AID 2551; also: nearly all actives have a fitted effect of over 60% in size
Target sequence (P51450 whole entry, looked up, the tested form may be a part): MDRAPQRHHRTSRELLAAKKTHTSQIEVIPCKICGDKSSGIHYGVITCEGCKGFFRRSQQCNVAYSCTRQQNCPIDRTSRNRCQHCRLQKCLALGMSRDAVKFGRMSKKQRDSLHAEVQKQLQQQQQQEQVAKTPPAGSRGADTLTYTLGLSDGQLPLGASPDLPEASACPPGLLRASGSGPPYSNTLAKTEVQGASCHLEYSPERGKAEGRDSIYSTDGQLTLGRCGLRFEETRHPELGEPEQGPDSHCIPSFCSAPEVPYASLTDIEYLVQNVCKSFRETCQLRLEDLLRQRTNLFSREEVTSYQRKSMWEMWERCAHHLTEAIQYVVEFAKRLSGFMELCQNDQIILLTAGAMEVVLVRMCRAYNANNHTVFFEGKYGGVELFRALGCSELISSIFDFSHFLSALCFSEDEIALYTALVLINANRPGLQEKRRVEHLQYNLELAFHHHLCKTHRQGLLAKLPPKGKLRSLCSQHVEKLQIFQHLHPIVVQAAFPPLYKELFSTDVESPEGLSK
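Stably transfected Drosophila Schneider cells are the test system, with ROR gamma fused to Gal4 and luciferase under UAS control; luminescence is read after 20 hr of 700 uM copper sulfate induction at ambient temperature.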
TDP1 cell CPT = DT40-hTDP1 cell growth loss with CPT. Potency, µM (series often up to 46.2 µM), without a hit: at the top dose activity change, negative = growth inhibition, most hits filed as inhibitors. chicken DT40 Tdp1-/-;hTDP1 cells + 20 nM CPT, ATP luminescence, 48 h. AID 686979. hit rate 12% among 420,000; also: nearly all actives have a fitted effect of over 55% in size
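Chicken DT40 Tdp1-/- cells stably complemented with human TDP1 were seeded at 400 cells/well in medium containing 20 nM camptothecin, exposed to pin-transferred compounds, and grown at 37 °C for at least 48 hr. Viability was read as ATP luminescence.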
ELG1 DNA repair = blocks ELG1-dependent DNA repair in HEK293T cells | HEK293T ELG1-luciferase reporter, luminescence, 16 h; DNA damage induced by 5-fluorouridine | Potency, µM (highest dose often 46.1 µM), inactives show at the highest dose activity change, negative = inhibition, hits mostly inhibitors | hit rate 2.3% among 330,000; also: nearly all actives have a fitted effect of over 55% in size
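Step one: seed 2,000 cells per well. Step two: pin-transfer compound or DMSO alongside 5-fluorouridine. Step three: incubate 16 hr, 37 °C, 5% CO2. Step four: add ONE-Glo, wait 30 min, read luminescence.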
The depositor's hits bear a star; ? = inconclusive; nt = no result given; [ ] = dose if it differs, or a comment. Calls follow the shape of the dose curve; as a rule, active = well fitted curve in the direction sought with a large enough effect; inconclusive = small, poorly fitted or top-dose-only effect, or another doubt; inactive = no such curve, though single readings can be large; an effect the other way counts as inactive or inconclusive. % is scaled to controls: 0 for no effect and ±100 for the full control effect; potency is read from the fitted curve at half-maximal effect.

SMILES	VP16 counter	12-LOX inh	TDP1 cell noCPT	RORg inh	TDP1 cell CPT	ELG1 DNA repair
O=C1NC(Cc2ccccc2)c2nc3ccc(Cl)cc3c(=O)n2-c2cc3ccccc3cc21 (centres undefined)	nt	?	7.31µM*	nt	?	nt
O=C(C1CC(=O)N(c2n[nH]c3cc(Br)ccc23)C1)N1CCSCC1 (centres undefined)	nt	17.0%	nt	nt	nt	nt
Cc1nc2[nH]c(=O)n(O)c(=O)c2s1	nt	-3.1%	25.9µM*	nt	?	nt
Cc1n[nH]c(C)c1S(=O)(=O)N(CC(=O)Nc1ccc(C(F)(F)F)cc1)c1ccc(C(C)C)cc1	nt	?	?	nt	14.6µM*	nt
COCCOC(=O)c1[nH]c2c(c1C)C(=O)CC(c1cccs1)C2 (centres undefined)	-2.2%	5.8%	1.3µM*	39.6%	1.16µM*	-19.2%
CNCc1ccc(-c2ccc(Br)cc2)o1	nt	28.2µM*	nt	nt	nt	nt
CCOC(=O)C1=C(COC(=O)/C=C/c2ccc(OC)cc2)NC(=O)NC1C (centres undefined)	nt	1.3%	20.6µM*	nt	9.2µM*	?
CS(=O)Cc1cccc(C(=O)NCC(C)(C)c2ccccc2)c1 (centres undefined)	nt	8.8%	nt	nt	nt	nt
CC(=O)Nc1ccc(S(=O)(=O)N2CCN(c3ccc([N+](=O)[O-])cc3)CC2)cc1	-24.0%	2.7%	20.6µM*	?	23.1µM*	?
COc1ccccc1OCC(=O)N/N=C/c1cccc2cccnc12	?	?	20.6µM*	17.8µM*	?	-16.1%
O=C1CC(c2ccccc2)N(Cc2ccncc2)CCCN(C(=O)NCc2ccccc2)CCN1 (centres undefined)	nt	-3.7%	nt	nt	nt	nt
O=C(Cc1ccc(F)cc1)NCCc1csc(-c2ccc(C(F)(F)F)cc2)n1	nt	-18.4%	nt	nt	nt	nt
CCc1cccc(NC(=O)CN(C)Cc2ccc(C(F)(F)F)cc2)c1	nt	-23.9%	nt	nt	nt	nt
COc1cccc2ccn(CC(=O)NCc3ccccc3)c12	nt	-4.5%	nt	nt	nt	nt
O=C(Cn1nnc(-c2ccc(CN3CCOCC3)cc2)n1)Nc1nc(-c2ccccc2)cs1	-1.0%	-21.1%	20.6µM*	31.5%	?	?
CCc1nc2c(OCC(=O)c3ccc(Cl)cc3Cl)cccn2c1N(C)C(=O)c1cccs1	nt	?	18.4µM*	nt	16.4µM*	nt
COc1ccc(CCNC(=O)c2ccc(-c3ccc([N+](=O)[O-])cc3)o2)cc1OC	-2.7%	2.7%	?	?	18.4µM*	?
CC(C)(C)CC(=O)Nc1ccncc1	nt	-28.5%	nt	nt	nt	nt
Cc1cc(CNC(=O)c2cccc3c2C(=O)c2ccc(-c4ccc(F)cc4OCc4ccccc4)cc2S3(=O)=O)c(C(F)(F)F)o1	nt	44.7µM*	11.6µM*	nt	?	?
CCc1nc(-c2c3n(c(=O)n(Cc4ccc(F)cc4F)c2=O)CCCC3)no1	nt	30.3%	nt	nt	nt	nt
COCCn1c(SC(C)c2ccc(F)cc2)nnc1-c1ccncc1 (centres undefined)	nt	-1.9%	nt	nt	nt	nt
Cc1cc(C(=O)COC(=O)c2ccc[nH]c2=O)c(C)n1-c1ccccc1F	?	-20.7%	?	?	-17.4%	?
CCNC(=O)c1ccc(CNC(=O)OC(C)(C)C)cc1	nt	-38.9%	nt	nt	nt	nt
O=C(c1ccc(F)cc1)N1CCn2c(nn(-c3cccc(Cl)c3)c2=O)C1	nt	2.6%[6.33 µM]	nt	nt	nt	nt
CCN1C(=O)c2ccccc2S(=O)c2ccc(C(=O)N3CCN(c4cc(Cl)ccc4C)CC3)cc21 (centres undefined)	nt	-22.4%	23.1µM*	nt	?	nt
SMILES	VP16 counter	12-LOX inh	TDP1 cell noCPT	RORg inh	TDP1 cell CPT	ELG1 DNA repair
CCOC(=O)c1ccc(N2C(=O)c3n[nH]c(-c4ccco4)c3C2c2ccc(C)cc2)cc1 (centres undefined)	nt	?	10.3µM*	nt	25.9µM*	nt
COc1ccc2cc(C(=O)NCC(=O)Nc3c(C)cc(C)cc3C)c(C)nc2c1	nt	7.5%	nt	nt	nt	nt
Cc1noc(C)c1S(=O)(=O)N(CC(=O)Nc1ccc(C(F)(F)F)cc1)c1ccc(C(C)C)cc1	nt	-21.0%	23.1µM*	nt	16.4µM*	nt
COc1ccc(CNC(=O)C2CCCN(S(=O)(=O)c3ccc(Br)s3)C2)cc1 (centres undefined)	-0.9%	3.2%	?	?	?	?
C[C@H]1[C@@H]2[C@@H](O)C([C@H](C)C(=O)NCc3cccs3)CC[C@@]2(C)CC[C@@H]1NC(=O)c1cnccn1 (some centres undefined)	nt	47.3%	nt	nt	nt	nt
COc1ccccc1N(C(=O)c1ccncc1)c1nc(-c2ccc([N+](=O)[O-])cc2)cs1	0.4%	-4.1%	16.4µM*	7.6%	16.4µM*	?
CC(C)C(NC(=O)c1ccc(F)cc1)C(=O)N1CCC1 (centres undefined)	nt	5.1%	1.3%	nt	-7.2%	6.2%
COc1cccc(OC)c1OCCCOc1ccc([N+](=O)[O-])cc1Cl	-5.5%	-21.7%	?	-7.8%[10 µM]	?	-9.3%
COc1ccc(NC(=O)c2oc3ccccc3c2NC(=O)C2CCCO2)cc1OC (centres undefined)	-21.3%	1.2%	18.4µM*	12.7%	?	?
CCc1nnc(NC(=O)c2cc(-c3ccncc3)nc3ccccc23)s1	-1.4%	-26.9%	-1.6%	-4.2%	-18.4%	-21.4%
O=C(CN(CCc1ccccc1)S(=O)(=O)c1ccccc1)NCc1ccc(Cl)cc1	nt	-14.0%	?	nt	?	nt
Cc1cc(C)c2nc(NNC(=O)c3ccc(S(=O)(=O)N4CCCCC4)cc3)sc2c1	8.91µM*	10µM*	3.26µM*	3.16µM*	4.61µM*	3.3%
COc1ccc([C@H]2N[C@]3(CCCN(Cc4ccc(F)cc4)C3=O)[C@H]3C(=O)N(Cc4ccccc4)C(=O)[C@@H]23)cc1	nt	35.5µM*	?	nt	?	nt
O=C(O)c1ccccc1C(=O)Nc1ccc(-c2csc(-c3ccccc3)n2)cc1	3.4%	?	8.9%	30.1%	27.7%	?
CC(=O)Nc1ccc(S(=O)(=O)N2CCN(c3cc(C(F)(F)F)ccn3)CC2)cc1	5.5%	192.3%	16.4µM*	?	18.4µM*	?
Cc1cc(NC(=O)c2cc3n(n2)C(C(F)(F)F)CC(c2ccc(Cl)c(Cl)c2)N3)no1 (centres undefined)	?	?	20.6µM*	-10.3%	?	-14.1%
CCCCCCCCN1C(=O)[C@H](CC(=O)NCCCCc2ccccc2)C[C@@]2(C(=O)OC)CC(C)(C)CC=C12	nt	-5.1%	20.6µM*	nt	16.4µM*	nt
C=CC[C@H](CC(=O)N(CCO)Cc1ccccc1)C(=O)N[C@H](COC(=O)[C@@H](CC=C)Cc1ccc(F)cc1)Cc1c[nH]c2ccccc12	nt	-29.3%	?	nt	?	23.1µM*
O=C(/C=C/c1ccc(Cl)cc1Cl)N1CCN(c2ccccc2[N+](=O)[O-])CC1	-0.8%	5.3%	?	?	7.4%	?
S=C(NCCc1ccccc1)NC1CCCCCC1	8.6%[0.365 µM]	?	?	2.82µM*	18.4µM*	?
CC(C)OP(=O)(OC(C)C)/C(C=O)=N\Nc1ccc([N+](=O)[O-])cc1	-26.0%	?	?	44.9%	16.4µM*	23.1µM*
